Experimental data from PubChem BioAssay (NCATS).
Records with an inconclusive call do not appear. Entries that show only a call come without a potency. Active and inactive are the calls of the source. The call rests on the fitted dose curve; in most records, active means well fitted cell-killing curve with a large enough effect; inconclusive means small, poorly fitted or top-dose-only effect; inactive means flat fitted curve, though single readings scatter.
Potency means the concentration at half of the fitted maximal effect.

Test: qHTS assay to identify small molecule inhibitors of chordoma cells - UCH-2 (AID 1259356)
Settings: UCH-2 chordoma viability, CellTiter-Glo ATP luminescence, 48 h; series mostly up to 46.1 µM
Text: NIH Chemical Genomics Center [NCGC]
Chordoma is a rare and slow growing tumor that can occur anywhere along the spine, from the base of the skull to the tailbone. Current treatment options for chordoma is surgery and radiation therapy for those who are not candidates for surgery. But chordomas tend to return in the same location or surrounding areas of the original tumor after surgery and/or radiation. Chemotherapy can slow down the progression of the tumor. As chordoma is slow growing, the general cytotoxic agents that kill fast growing cells are ineffective, and some patients have been reported to respond to molecularly targeted drugs.
NCATS Pharmaceutical Collection (NPC) containing approximately 3000 clinically approved and investigational drugs were used to screen at 15 concentrations in a chordoma cell lines, UCH-2, to identify small molecule compounds that can inhibit chordoma cell growth.
NCGC Assay Protocol Summary:
Human chordoma cell line UCH-2 was dispensed at 800 per well in 4uL of culture medium into white solid bottom 1536-well plates (Corning Life Sciences, Corning, NY) using a Multidrop Combi (Thermo Scientific, Waltham, MA) dispenser. The assay plates were incubated at 37 C and 5% CO2 for an overnight, and then 23nL of compounds dissolved in DMSO and positive control were transferred using a Pintool station (Wako, San Diego, CA). Compound treatment was followed by the addition of 1uL of the combination compounds (1uM Auranofin, 500nM each of Camptothecin, Doxorubicin, Rubitecan, and Topotecan) and assay medium to each well of the assay plates using Flying Reagent Dispenser (FRD, Aurora Discovery, San Diego, CA). The assay plates were incubated at 37 C and 5% CO2 for 48hr. Then 5uL of CellTiter-Glo reagent (Promega Corporation, Madison, WI) was added to each well of the assay plates using FRD. After 30min incubation at room temperature, the luminescence signal was quantified using a ViewLux plate reader (PerkinElmer, Shelton, CT).
With `CC(C)[C@@H]1CC[C@@H](C)C[C@H]1OC(=O)c1ccccc1O` the Potency was “inactive”.
With `O=C(O)[C@@H]1C[C@H](CP(=O)(O)O)CCN1` the Potency was “inactive”.
With `CC(=O)Nc1ccc(OC(=O)c2ccccc2O)cc1` the Potency was “inactive”.
With `CCC(O)c1ccccc1` (stereo not given) the Potency was “inactive”.
For `Cc1cc(O)c2c(c1)O[C@@]1(C)CC[C@H]3C(C)(C)CCCC34CO[C@@H]2[C@H]41` (stereo not given in full), the Potency was “inactive”.
For `NC(=O)C1c2ccccc2CCc2ccccc21`, the Potency was “inactive”.
For `CN1C(=O)C[C@@H](C(=O)N[C@@H](Cc2cnc[nH]2)C(=O)N2CCC[C@H]2C(N)=O)NC1=O`, the Potency was “inactive”.
With `O=C(Nc1ccc(O)cc1)c1ccccc1O` the Potency was “inactive”.
With `FC(F)(F)C(F)(F)C(F)(F)C(F)(F)C(F)(F)C(F)(F)F` the Potency was “inactive”.
In the case of `CCCCCCOC(=O)c1cccnc1`, the Potency is reported as “inactive”.
In the case of `C[C@@H]1O[C@@H](OC[C@H]2O[C@@H](Oc3c(-c4ccc(OCCO)c(OCCO)c4)oc4cc(OCCO)cc(O)c4c3=O)[C@H](O)[C@@H](O)[C@@H]2O)[C@H](O)[C@H](O)[C@H]1O`, the Potency is reported as “inactive”.
For `CN[C@@H]1[C@@H](O[C@H]2O[C@H](CO)[C@@H](N)[C@H](O)[C@H]2O)O[C@H]2C[C@@H](N)[C@@H](O[C@H]3[C@H](O)[C@@H](O)[C@H](N)C[C@@H]3N)O[C@@H]2[C@@H]1O`, the Potency was “inactive”.
With `CCOc1ccc(S(=O)(=O)O)c2cccnc12` the Potency was “inactive”.
With `CC(C)CN(C[C@@H](O)[C@H](Cc1ccccc1)NC(=O)O[C@@H]1CCOC1)S(=O)(=O)c1ccc(N)cc1` the Potency was “inactive”.
For `CC(C)CCC[C@@H](C)[C@H]1CC[C@H]2[C@@H]3CC[C@@H]4C[C@H](O)CC[C@]4(C)[C@H]3CC[C@]12C`, the Potency was “inactive”.
With `O=C(O)[C@H]1CN(C/C=C/P(=O)(O)O)CCN1` the Potency was “inactive”.
In the case of `NC(=S)N=Nc1ccc(NN=C(N)N)cc1`, the Potency is reported as “inactive”.
For `C=CCN1CCCC1CNC(=O)c1cc(S(N)(=O)=O)cc(OC)c1OC` (stereo not given), the Potency was “inactive”.
In the case of `CC(=O)NCCCS(=O)(=O)O`, the Potency is reported as “inactive”.
In the case of `CC(C)CCCC(C)NC(C)C` (stereo not given), the Potency is reported as “inactive”.
For `NC(=O)Oc1ccc(Cc2ccccc2)cc1`, the Potency was “inactive”.
With `CC1=C[C@H](O)CC(C)(C)[C@H]1/C=C/C(C)=C/C=C/C(C)=C/C=C/C=C(C)/C=C/C=C(C)/C=C/C1=C(C)C[C@@H](O)CC1(C)C` the Potency was “inactive”.
With `O=C1CC[C@@H](C(=O)N[C@H]2C[C@@H]2c2ccccc2)N1` the Potency was “inactive”.
In the case of `O=C(OC[C@H]1O[C@](O)(COC(=O)c2cccnc2)[C@@H](OC(=O)c2cccnc2)[C@@H]1OC(=O)c1cccnc1)c1cccnc1`, the Potency is reported as “inactive”.
With `CNC(=O)c1c(I)c(C(=O)NCC(=O)Nc2c(I)c(C(=O)O)c(I)c(C(=O)NCCO)c2I)c(I)c(N(C)C(C)=O)c1I` the Potency was “inactive”.
For `CCOC(=O)Oc1c(OC)cc(C(=O)O[C@@H]2C[C@@H]3CN4CCc5c([nH]c6cc(OC)ccc56)[C@H]4C[C@@H]3[C@H](C(=O)OC)[C@H]2OC)cc1OC`, the Potency was “inactive”.
For `CCCCCc1ccc(C)cc1O`, the Potency was “inactive”.
In the case of `O=P(O)(O)OP(=O)(O)O`, the Potency is reported as “inactive”.
For `CO[C@H]1C=CO[C@@]2(C)Oc3c(C)c(O)c4c(O)c(cc(O)c4c3C2=O)NC(=O)/C(C)=C\C=C/[C@H](C)[C@H](O)[C@@H](C)[C@@H](O)[C@@H](C)[C@H](OC(C)=O)[C@@H]1C`, the Potency was “inactive”.
For `CC(=O)[C@H]1CC[C@H]2[C@@H]3C=CC4=CC(=O)CC[C@@]4(C)[C@H]3CC[C@]12C`, the Potency was “inactive”.
In the case of `COc1ccc(/C=C/C(=O)OCCC(C)C)cc1`, the Potency is reported as “inactive”.
With `Cc1cc(-c2ccc(N=Nc3ccc4c(S(=O)(=O)O)cc(S(=O)(=O)O)c(N)c4c3O)c(C)c2)ccc1N=Nc1ccc2c(S(=O)(=O)O)cc(S(=O)(=O)O)c(N)c2c1O` the Potency was “inactive”.
In the case of `CC(C)CCC[C@@H](C)[C@H]1CC[C@H]2[C@@H]3CC=C4C[C@@H](O)CC[C@]4(C)[C@H]3CC[C@]12C`, the Potency is reported as “inactive”.
In the case of `O=P(O)(O)CP(=O)(O)O`, the Potency is reported as “inactive”.
In the case of `CC(C)(O/N=C(\C(=O)N[C@@H]1C(=O)N2C(C(=O)[O-])=C(C[n+]3ccccc3)CS[C@H]12)c1csc(N)n1)C(=O)O`, the Potency is reported as “inactive”.
For `COc1cc(NCCCC(C)N)c2ncccc2c1` (stereo not given), the Potency was 9.2 µM (active).
With `C[C@@H]1O[C@@H]1P(=O)(O)O` the Potency was “inactive”.
For `C[C@]12CC[C@@H]3c4ccc(OC(=O)c5ccccc5)cc4CC[C@H]3[C@@H]1CC[C@@H]2O`, the Potency was “inactive”.
For `CCCCCCCCCCCCCCCCOCCOCCOCCOCCOCCOCCOCCOCCOCCOCCOCCOCCOCCOCCOCCOCCOCCOCCOCCOCCO`, the Potency was “inactive”.
For `CCCCO`, the Potency was “inactive”.
